Screening results from PubChem.
GDH-TPI inh – GDH-TPI coupled enzyme inhibition counter-screen; GDH-TPI coupled enzyme counterscreen, NADH absorbance; inhibition, % at 4.8 µM; 1.2% of 360,000 active; AID 588335; in the data active = inhibition above about 30%
Bead autofluor – flagged as autofluorescent in microsphere protease counterscreen; compound autofluorescence counterscreen, microsphere flow cytometry; active compounds read high; fluorescence intensity (test concentration not listed); 3.1% of 360,000 active; in the data active = fluorescence intensity above about 16000; inconclusive = no clear call, values can overlap the other calls
BoNT F protease – blocks Botulinum neurotoxin F light chain protease; Multiplex microsphere protease cleavage assay, flow cytometry; inhibition, % at 10 µM; 0.22% of 360,000 active; AID 588497; in the data active = inhibition above about 35%, passing the limit was not always enough; inconclusive = no clear call, values can overlap the other calls
Mtb FBA inh – inhibits M. tuberculosis FBA enzyme; P9WQA3; purified M. tuberculosis FBA, fluorescence read-out; inhibition, % at 1 µM; 2.3% of 360,000 active; in the data active = inhibition above about 27%
Target sequence (P9WQA3 whole entry, looked up): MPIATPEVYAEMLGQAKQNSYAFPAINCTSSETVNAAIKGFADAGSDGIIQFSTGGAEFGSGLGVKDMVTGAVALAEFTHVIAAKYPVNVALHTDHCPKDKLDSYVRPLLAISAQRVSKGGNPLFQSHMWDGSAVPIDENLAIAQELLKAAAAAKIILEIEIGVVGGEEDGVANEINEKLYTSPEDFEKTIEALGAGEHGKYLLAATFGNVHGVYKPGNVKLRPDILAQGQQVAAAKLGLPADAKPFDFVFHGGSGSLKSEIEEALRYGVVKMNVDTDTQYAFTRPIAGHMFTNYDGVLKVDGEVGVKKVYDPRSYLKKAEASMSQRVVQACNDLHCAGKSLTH
BoNT-A LC inh2 – blocks Botulinum neurotoxin A light chain protease. multiplex microsphere protease substrate cleavage, flow cytometry. 0.17% of 360,000 active. inhibition, % at 10 µM. AID 588499
Anthrax LF inh2 – anthrax lethal factor protease inhibition. multiplex microsphere protease cleavage assay, LF. 0.12% of 360,000 active. inhibition, % at 10 µM. P15917
A number is an active result. A selection: hits, their analogues and other compounds. The true share with any hit is near 6.7%. Rule as the data show it, unless noted: active = inhibition above about 30%; inconclusive = no clear call, values can overlap the other calls; inactive = below that.

What do the screens show for `Cc1c(C(=O)Nc2ccccc2)sc2nc(-c3ccccc3)cn12`?
GDH-TPI inh: inactive; Bead autofluor: 23471; BoNT F protease: inactive; Mtb FBA inh: inactive; BoNT-A LC inh2: inactive; Anthrax LF inh2: inactive

What do the screens show for `Cc1cnc(NC(=O)CC(C)c2ccccc2)s1` (stereo not drawn)?
GDH-TPI inh: inactive; Bead autofluor: inactive; BoNT F protease: inactive; Mtb FBA inh: inactive; BoNT-A LC inh2: inactive; Anthrax LF inh2: inactive

What do the screens show for `CC(C)[C@H](NC(=O)c1ccccc1)C(=O)OCC(=O)c1ccc2c(c1)NC(=O)CO2`?
GDH-TPI inh: inactive; Bead autofluor: 23418; BoNT F protease: inactive; Mtb FBA inh: inactive; BoNT-A LC inh2: inactive; Anthrax LF inh2: inactive

How did CCOc1ccccc1OCc1nn2c(COc3ccccc3)nnc2s1 do in these assays?
GDH-TPI inh: inactive; Bead autofluor: 16185; BoNT F protease: inactive; Mtb FBA inh: inactive; BoNT-A LC inh2: inactive; Anthrax LF inh2: inactive

Results for CC(C)C(CCNC(=O)CC(Cc1ccccc1)c1ccco1)c1ccco1 (stereo not drawn) ?
GDH-TPI inh: inactive; Bead autofluor: 17138; BoNT F protease: inactive; Mtb FBA inh: inactive; BoNT-A LC inh2: inactive; Anthrax LF inh2: inactive

Results for COc1ccc(/C=N/N=C2\SCC(=O)N2c2c(C)n(C)n(-c3ccccc3)c2=O)cc1OC ?
GDH-TPI inh: 41; Bead autofluor: inactive; BoNT F protease: inactive; Mtb FBA inh: inactive; BoNT-A LC inh2: inactive; Anthrax LF inh2: inactive

Results for CC1CC2(C)Oc3ccccc3C3OCC1(CO)C(C)C32 (stereo not drawn) ?
GDH-TPI inh: inactive; Bead autofluor: 19211; BoNT F protease: inactive; Mtb FBA inh: inactive; BoNT-A LC inh2: inactive; Anthrax LF inh2: inactive

What do the screens show for `CC1CC(C)CN(C(=O)c2cc3ccccc3o2)C1` (stereo not drawn)?
GDH-TPI inh: inactive; Bead autofluor: inconclusive; BoNT F protease: inactive; Mtb FBA inh: inactive; BoNT-A LC inh2: inactive; Anthrax LF inh2: inactive

Results for FC(F)C(F)(F)c1cc(-c2ccc(Cl)cc2)n[nH]1 ?
GDH-TPI inh: inactive; Bead autofluor: inactive; BoNT F protease: inconclusive; Mtb FBA inh: inactive; BoNT-A LC inh2: inactive; Anthrax LF inh2: inactive

What do the screens show for `N/C(=N\NC(=O)c1ccc(F)cc1)c1cc2ccccc2oc1=O`?
GDH-TPI inh: inactive; Bead autofluor: inactive; BoNT F protease: inactive; Mtb FBA inh: inactive; BoNT-A LC inh2: inactive; Anthrax LF inh2: inactive

What do the screens show for `Cn1c2ccccc2c(=O)c2cc(C#Cc3ccsc3)ccc21`?
GDH-TPI inh: inactive; Bead autofluor: inactive; BoNT F protease: inactive; Mtb FBA inh: inactive; BoNT-A LC inh2: inactive; Anthrax LF inh2: inactive

Results for CC1(C)Cc2ccccc2-c2nnc(-c3ccccc3)n21 ?
GDH-TPI inh: inactive; Bead autofluor: 22143; BoNT F protease: inactive; Mtb FBA inh: inactive; BoNT-A LC inh2: inactive; Anthrax LF inh2: inactive

Results for C[C@H](O)[C@H](O)[C@H]1CNc2nc(N)[nH]c(=O)c2N1 ?
GDH-TPI inh: inactive; Bead autofluor: inactive; BoNT F protease: inactive; Mtb FBA inh: 73; BoNT-A LC inh2: inactive; Anthrax LF inh2: inactive

Results for Cc1nn(C)c(Oc2ccccc2)c1CCNC(=O)CCl ?
GDH-TPI inh: inactive; Bead autofluor: inactive; BoNT F protease: inactive; Mtb FBA inh: inactive; BoNT-A LC inh2: inactive; Anthrax LF inh2: inactive

Results for CN(c1ccc(C(=O)N2CCN(Cc3ccc4c(c3)OCO4)CC2)cc1)S(=O)(=O)c1ccccc1 ?
GDH-TPI inh: inactive; Bead autofluor: 23288; BoNT F protease: inactive; Mtb FBA inh: inactive; BoNT-A LC inh2: inactive; Anthrax LF inh2: inactive

How did Cc1cc(-c2ccccc2)c(C#N)c(N)n1 do in these assays?
GDH-TPI inh: inactive; Bead autofluor: inactive; BoNT F protease: inactive; Mtb FBA inh: inactive; BoNT-A LC inh2: inactive; Anthrax LF inh2: inactive

What do the screens show for `Cc1ccc(/C=N/NC(=O)c2nnn(-c3nonc3N)c2CSc2ccccc2)o1`?
GDH-TPI inh: 39.5; Bead autofluor: inactive; BoNT F protease: inactive; Mtb FBA inh: inactive; BoNT-A LC inh2: inactive; Anthrax LF inh2: inactive

How did COc1cccc(/C=N/n2c(=S)n(C)c3cc(C)c(C)cc32)c1OC do in these assays?
GDH-TPI inh: inactive; Bead autofluor: 22389; BoNT F protease: inactive; Mtb FBA inh: inactive; BoNT-A LC inh2: inconclusive; Anthrax LF inh2: inactive

What do the screens show for `COc1ccc(C(=O)NC(=S)NCc2ccccc2)cc1`?
GDH-TPI inh: inactive; Bead autofluor: inactive; BoNT F protease: inactive; Mtb FBA inh: inactive; BoNT-A LC inh2: inactive; Anthrax LF inh2: inactive

What do the screens show for `O=C(Nc1nnc(C2CC2)s1)c1cccs1`?
GDH-TPI inh: inactive; Bead autofluor: inconclusive; BoNT F protease: inactive; Mtb FBA inh: inactive; BoNT-A LC inh2: inactive; Anthrax LF inh2: inactive

Results for COc1cccc(Nc2ncc(C(=O)O)c3ccccc23)c1 ?
GDH-TPI inh: 36.1; Bead autofluor: inactive; BoNT F protease: inactive; Mtb FBA inh: inactive; BoNT-A LC inh2: inactive; Anthrax LF inh2: inactive

Results for Cc1ccccc1NC(=S)NCc1ccc2c(c1)cc(C)n2C ?
GDH-TPI inh: inactive; Bead autofluor: inactive; BoNT F protease: inactive; Mtb FBA inh: inactive; BoNT-A LC inh2: inactive; Anthrax LF inh2: inactive

What do the screens show for `CCn1ncc(C2=NOC(C(=O)N3CCC(C(N)=O)CC3)C2)c1C` (stereo not drawn)?
GDH-TPI inh: inactive; Bead autofluor: 21518; BoNT F protease: inactive; Mtb FBA inh: inactive; BoNT-A LC inh2: inconclusive; Anthrax LF inh2: inactive

How did C=CCn1c(SCC(=O)N2CCCC2)nc2scc(-c3cccs3)c2c1=O do in these assays?
GDH-TPI inh: inactive; Bead autofluor: 21895; BoNT F protease: inactive; Mtb FBA inh: inactive; BoNT-A LC inh2: inactive; Anthrax LF inh2: inactive

What do the screens show for `CCCCCC(=O)Nc1cc(N(C)C)nc2ccccc12`?
GDH-TPI inh: inactive; Bead autofluor: 17328; BoNT F protease: inactive; Mtb FBA inh: inactive; BoNT-A LC inh2: inactive; Anthrax LF inh2: inactive

What do the screens show for `O=C(Cc1csc(Nc2nc(=S)[nH]c3ccccc23)n1)NCc1ccc(Cl)cc1`?
GDH-TPI inh: inactive; Bead autofluor: 23044; BoNT F protease: inactive; Mtb FBA inh: inactive; BoNT-A LC inh2: inactive; Anthrax LF inh2: inactive

What do the screens show for `CCCCc1cc(=O)oc2cc(OC(C)C(=O)NCCN3CCOCC3)ccc12` (stereo not drawn)?
GDH-TPI inh: inactive; Bead autofluor: inactive; BoNT F protease: inactive; Mtb FBA inh: inactive; BoNT-A LC inh2: inactive; Anthrax LF inh2: inactive

What do the screens show for `CCc1cccc(NC(=O)C2CCN(c3ncnc4sc(C)c(C)c34)CC2)c1`?
GDH-TPI inh: inactive; Bead autofluor: inactive; BoNT F protease: inactive; Mtb FBA inh: inactive; BoNT-A LC inh2: inactive; Anthrax LF inh2: inactive

How did Cc1occc1-c1n[nH]c(=S)n1CC(C)C do in these assays?
GDH-TPI inh: inactive; Bead autofluor: 23617; BoNT F protease: inactive; Mtb FBA inh: inactive; BoNT-A LC inh2: inactive; Anthrax LF inh2: inactive

Results for Cc1ccccc1NC(=O)c1ccc(C)c(S(=O)(=O)Nc2ccccn2)c1 ?
GDH-TPI inh: inactive; Bead autofluor: 18024; BoNT F protease: inactive; Mtb FBA inh: inactive; BoNT-A LC inh2: inactive; Anthrax LF inh2: inactive
